Experimental data as given in PubChem BioAssay (Tox21).
Values joined by “and” are separate entries in the source; they are usually repeats but may differ in a detail not shown here. Equal entries are not always repeated. Results filed as inconclusive are left out. A structure can be active in one record and inactive in another. Active and inactive are the calls of the source. Unless noted, calls follow the shape of the full dose curve.

Experiments:
[1] = Nuclear factor erythroid 2-related factor 2/antioxidant responsive element (Nrf2/ARE) small molecule agonists: qHTS cell viability counter screen in human keratinocytes (AID 1919968; active = well fitted curve in the direction sought with a large enough effect in the repeat runs; an effect the other way counts as inactive or inconclusive; also: nearly all actives have a fitted effect of over 55% in size; also: potency is read from the fitted curve at half-maximal effect)
How it was run: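 In human HaCaT keratinocytes stably expressing an ARE-driven luciferase, compound exposure lasted 23 h at 37 C under 5% CO2. Viable cells are quantified with a protease-based fluorogenic reagent (CellTiter-Fluor) read 1 h after addition.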

[2] = Nuclear factor erythroid 2-related factor 2/antioxidant responsive element (Nrf2/ARE) small molecule agonists: luciferase reporter gene qHTS assay in human keratinocytes (AID 1919969); also: nearly all actives have a fitted effect of over 35% in size; also: potency is read from the fitted curve at half-maximal effect
[3] = biological target: Gonadotropin-releasing hormone receptor (Homo sapiens) (UniProt P30968); assay: Human gonadotropin-releasing hormone receptor (GnRHR) small molecule agonists, calcium flux assay in GnRHR-HEK293 cells (AID 1920063); also: nearly all actives have a fitted effect of over 35% in size
Gonadotropin-releasing hormone receptor (Homo sapiens), sequence (P30968 whole entry, looked up): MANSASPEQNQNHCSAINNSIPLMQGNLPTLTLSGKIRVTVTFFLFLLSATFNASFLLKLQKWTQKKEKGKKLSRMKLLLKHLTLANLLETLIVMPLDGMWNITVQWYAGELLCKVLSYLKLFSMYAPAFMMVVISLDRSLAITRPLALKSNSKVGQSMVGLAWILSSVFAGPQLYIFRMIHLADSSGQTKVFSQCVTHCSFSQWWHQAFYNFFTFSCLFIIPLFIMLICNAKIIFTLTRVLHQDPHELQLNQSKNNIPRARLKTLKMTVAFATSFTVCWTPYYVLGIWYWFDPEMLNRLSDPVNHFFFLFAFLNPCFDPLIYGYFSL
How it was run: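 Intracellular calcium rise is the read-out: engineered human GnRHR HEK293 cells, dye-loaded, are exposed to DMSO-dissolved compounds and fluorescence at Ex/Em 480/540 is tracked for 3 min.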

[4] = biological target: KiSS-1 receptor (Homo sapiens) (UniProt Q969F8); assay: Human kisspeptin (KISS1R) small molecule agonists, calcium flux assay in KISS1R-HEK293 cells (AID 1920064; active = well fitted curve in the direction sought with a large enough effect in the repeat runs; an effect the other way counts as inactive or inconclusive)
KiSS-1 receptor (Homo sapiens), sequence (Q969F8 whole entry, looked up): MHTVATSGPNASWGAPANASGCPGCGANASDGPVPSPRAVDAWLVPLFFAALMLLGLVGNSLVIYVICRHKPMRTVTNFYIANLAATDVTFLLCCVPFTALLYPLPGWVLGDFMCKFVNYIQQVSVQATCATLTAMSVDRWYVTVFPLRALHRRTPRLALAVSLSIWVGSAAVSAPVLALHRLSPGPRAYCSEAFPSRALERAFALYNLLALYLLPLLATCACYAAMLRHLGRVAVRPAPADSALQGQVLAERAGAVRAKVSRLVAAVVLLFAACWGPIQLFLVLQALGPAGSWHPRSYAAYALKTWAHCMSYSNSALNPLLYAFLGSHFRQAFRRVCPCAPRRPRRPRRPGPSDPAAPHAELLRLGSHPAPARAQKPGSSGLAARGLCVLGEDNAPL
How it was run: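 Concentration-response testing used 15 concentrations in triplicate on human KISS1R-expressing HEK293 cells. Calcium-dependent fluorescence (Ex/Em 480/540) was followed kinetically for 3 min after compound transfer.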

[5] = G protein-coupled receptor (GPCR) small molecule agonists, calcium flux assay: HEK293 wild type cell line counter screen (AID 1920065)
How it was run: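 Fluorescence intensity signals activation. After overnight (18 h) culture and a 1 h calcium dye load at 37 C, compounds are added by pin tool and the plate read at 480/540 nm for 3 min in 1 s steps.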

[6] = p53 small molecule agonists, cell-based qHTS assay with human liver microsomes (AID 1963577);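 also: p53 response element beta-lactamase reporter cells with liver microsomes plus NADPH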
How it was run: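 Metabolically competent format: test substances, human liver microsomes and NADPH (both 0.5 mg/mL final) incubated with p53RE-bla cells 16 h at 37 C. Beta-lactamase reporter signal then quantified by fluorescence.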

[7] = p53 small molecule agonists, cell-based qHTS assay with rat liver microsomes (AID 1963578)
How it was run: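 Each plate received p53RE-bla cells, then compound, then rat liver microsomes and NADPH (both 0.5 mg/mL final). Plates were held 16 h at 37 C, and beta-lactamase activity was detected with LiveBLAzer over 2 h.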

[8] = p53 small molecule agonists, cell-based qHTS assay with human liver microsomes: qHTS cell viability counter screen (AID 1963579); also: nearly all actives have a fitted effect of over 45% in size
How it was run: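 Tox21 library compounds, delivered from DMSO stocks, were tested on p53RE-bla cells together with 0.5 mg/mL human liver microsomes and 0.5 mg/mL NADPH (final) over 16 h at 37 C; CellTiter-Glo luminescence served as the cytotoxicity measure.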

[9] = p53 small molecule agonists, cell-based qHTS assay with rat liver microsomes: qHTS cell viability counter screen (AID 1963580); also: nearly all actives have a fitted effect of over 45% in size
How it was run: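 Cytotoxicity counter screen: intracellular ATP read by CellTiter-Glo luminescence in the p53 reporter wells. HCT-116 p53RE-bla cells were treated for 16 h at 37 C alongside rat liver microsomes and NADPH, each 0.5 mg/mL final.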

[10] = p53 small molecule agonists, cell-based qHTS assay: qHTS cell viability counter screen (AID 1963581); also: nearly all actives have a fitted effect of over 45% in size
How it was run: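 Luminescence from CellTiter-Glo, reflecting ATP content, serves as the cytotoxicity measure; it is taken after the 2 h reporter substrate step in HCT-116 p53RE-bla cells dosed for 16 h at 37 C.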

[11] = biological target: 5-hydroxytryptamine receptor 2A (Homo sapiens) (UniProt P28223); assay: 5-hydroxytryptamine receptor 2A (HTR2A) small molecule antagonists, cell-based qHTS assay (AID 1963586); also: nearly all actives have a fitted effect of over 45% in size
5-hydroxytryptamine receptor 2A (Homo sapiens), sequence (P28223 whole entry, looked up): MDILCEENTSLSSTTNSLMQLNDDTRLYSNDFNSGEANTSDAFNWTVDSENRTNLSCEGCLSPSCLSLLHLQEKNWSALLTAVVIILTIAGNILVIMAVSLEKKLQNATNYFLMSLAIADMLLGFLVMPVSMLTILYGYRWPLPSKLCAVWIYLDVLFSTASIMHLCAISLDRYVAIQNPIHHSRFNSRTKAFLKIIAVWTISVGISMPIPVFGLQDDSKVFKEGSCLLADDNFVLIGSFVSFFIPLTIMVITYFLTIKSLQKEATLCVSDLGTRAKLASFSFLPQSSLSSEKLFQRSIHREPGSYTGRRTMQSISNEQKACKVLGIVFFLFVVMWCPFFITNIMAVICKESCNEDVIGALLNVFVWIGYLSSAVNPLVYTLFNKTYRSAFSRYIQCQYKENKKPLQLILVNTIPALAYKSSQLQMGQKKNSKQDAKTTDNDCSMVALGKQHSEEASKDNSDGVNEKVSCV
How it was run: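 CHO cells stably expressing human HTR2A were plated for 18 h at 37 C, then loaded with calcium dye for 1 h. Compounds were preincubated 5 min at room temperature before DOI (4 nM solution) was added. Kinetic fluorescence was read for 3 min.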

[12] = biological target: 5-hydroxytryptamine receptor 2A (Homo sapiens) (UniProt P28223); assay: 5-hydroxytryptamine receptor 2A (HTR2A) small molecule agonists, cell-based qHTS assay (AID 1963587); also: nearly all actives have a fitted effect of over 30% in size
How it was run: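 Kinetic calcium-flux fluorescence (2 min, 1 sec intervals) after compound addition in agonist mode. HTR2A-CHO cells were cultured 18 h, then dye-loaded 1 h at 37 C.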

[13] = biological target: Muscarinic acetylcholine receptor M1 (Homo sapiens) (UniProt P11229); assay: Cholinergic receptor muscarinic 1 (CHRM1) small molecule antagonists, cell-based qHTS assay (AID 1963588); also: nearly all actives have a fitted effect of over 40% in size
Muscarinic acetylcholine receptor M1 (Homo sapiens), sequence (P11229 whole entry, looked up): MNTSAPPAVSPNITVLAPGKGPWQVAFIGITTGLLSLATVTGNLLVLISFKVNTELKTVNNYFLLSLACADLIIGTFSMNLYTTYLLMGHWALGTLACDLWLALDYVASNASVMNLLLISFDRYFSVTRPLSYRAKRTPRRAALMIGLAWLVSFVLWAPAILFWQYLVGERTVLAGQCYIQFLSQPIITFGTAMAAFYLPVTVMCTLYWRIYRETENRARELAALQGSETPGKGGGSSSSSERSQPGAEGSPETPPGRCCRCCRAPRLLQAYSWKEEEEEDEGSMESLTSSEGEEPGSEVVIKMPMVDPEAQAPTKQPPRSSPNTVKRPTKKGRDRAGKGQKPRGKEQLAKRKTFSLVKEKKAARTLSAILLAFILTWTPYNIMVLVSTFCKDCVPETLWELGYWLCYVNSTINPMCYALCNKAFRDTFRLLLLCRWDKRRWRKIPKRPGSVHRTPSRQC
How it was run: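 Compounds were tested at 15 concentrations in three independent runs. Dye-loaded CHRM1-CHO cells were exposed 5 min at room temperature before stimulation by acetylcholine added at 50nM. Intracellular calcium was read kinetically on FDSS for 3 min.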

[14] = biological target: Muscarinic acetylcholine receptor M1 (Homo sapiens) (UniProt P11229); assay: Cholinergic receptor muscarinic 1 (CHRM1) small molecule agonists, cell-based qHTS assay (AID 1963589); also: nearly all actives have a fitted effect of over 35% in size
How it was run: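 Fluorescent calcium dye reports M1 activation in stably transfected CHO cells. Compounds, 15 concentrations, added after 1 h dye loading at 37 C; kinetic reading at 1 sec intervals.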

[15] = biological target: Beta-2 adrenergic receptor (Homo sapiens) (UniProt P07550); assay: Adrenergic beta2 receptor (ADRB2) small molecule antagonists, cell-based qHTS assay (AID 1963592); also: series mostly up to about 92 µM; nearly all actives have a fitted effect of over 50% in size
Beta-2 adrenergic receptor (Homo sapiens), sequence (P07550 whole entry, looked up): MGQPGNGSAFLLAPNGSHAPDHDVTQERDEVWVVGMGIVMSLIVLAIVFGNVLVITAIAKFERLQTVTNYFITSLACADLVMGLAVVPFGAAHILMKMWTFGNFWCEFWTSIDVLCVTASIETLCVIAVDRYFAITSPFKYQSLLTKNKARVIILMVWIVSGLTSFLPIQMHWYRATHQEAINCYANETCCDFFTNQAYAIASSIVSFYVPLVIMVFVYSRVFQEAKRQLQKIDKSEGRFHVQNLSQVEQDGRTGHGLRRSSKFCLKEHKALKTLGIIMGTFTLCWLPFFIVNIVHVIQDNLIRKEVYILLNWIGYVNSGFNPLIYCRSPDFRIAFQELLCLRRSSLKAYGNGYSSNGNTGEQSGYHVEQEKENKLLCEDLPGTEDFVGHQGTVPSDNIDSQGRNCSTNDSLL
How it was run: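 Assay format: CHO-ADRB2 cells, 18-20hr seeding at 37C/5% CO2, then compound plus 1nM isoproterenol agonist mix for 0.5hr RT. Homogeneous time-resolved fluorescence cAMP detection after 1hr, expressed as 665/615 nm ratio.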

[16] = biological target: D(2) dopamine receptor (Homo sapiens) (UniProt P14416); assay: Dopamine D2 receptor (DRD2) small molecule agonists, cell-based qHTS assay (AID 1963594); also: nearly all actives have a fitted effect of over 35% in size
D(2) dopamine receptor (Homo sapiens), sequence (P14416 whole entry, looked up): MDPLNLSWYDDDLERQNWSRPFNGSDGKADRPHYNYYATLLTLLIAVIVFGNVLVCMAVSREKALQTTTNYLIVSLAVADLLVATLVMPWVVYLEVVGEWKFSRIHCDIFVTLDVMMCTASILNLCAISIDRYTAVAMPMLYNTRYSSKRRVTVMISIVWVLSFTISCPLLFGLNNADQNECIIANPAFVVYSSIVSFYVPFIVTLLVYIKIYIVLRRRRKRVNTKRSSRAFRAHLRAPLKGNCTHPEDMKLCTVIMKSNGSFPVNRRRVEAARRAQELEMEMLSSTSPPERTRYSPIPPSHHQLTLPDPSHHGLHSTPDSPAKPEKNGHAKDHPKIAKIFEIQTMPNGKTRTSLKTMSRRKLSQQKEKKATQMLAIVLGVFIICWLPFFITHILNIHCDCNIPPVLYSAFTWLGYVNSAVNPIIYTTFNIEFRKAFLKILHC
How it was run: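 cAMP accumulation in DRD2-HEK293 cells measured by HTRF after 1 h detection; compounds added 10 min before NKH477 (200nM […]) forskolin-analogue stimulation, 30 min at room temperature, with Ro20-1724 present at 0.1 mM final.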

[17] = biological target: D(2) dopamine receptor (Homo sapiens) (UniProt P14416); assay: Dopamine D2 receptor (DRD2) small molecule antagonists, cell-based qHTS assay (AID 1963595; active = well fitted inhibition curve with a large enough effect in the signal ratio in the repeat runs, with a control signal flat; the % refers to the signal ratio)
How it was run: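 Cells were plated and grown for 24 h at 37 °C. Ro20-1724 (0.1 mM final) went in first, then compound for 10 min. NKH477 (200 nM) with quinpirole (12 nM) followed for 30 min at RT, then HTRF detection reagents for 1 h.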

[18] = cAMP Responsive Elements (CRE) small molecule agonists, cell-based qHTS assay (AID 1963590)
How it was run: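 Compound exposure lasted 3 h at 37 C/5% CO2 in CRE-bla HEK 293T cells grown in assay medium with 10% dialyzed FBS and 25 mM HEPES. Reporter signal came from LiveBLAzer B/G FRET substrate, 2 h, room temperature.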

[19] = p53 small molecule agonists, cell-based qHTS assay (AID 1963582; active = well fitted activation curve with a large enough effect in the signal ratio in the repeat runs, not every such curve was filed as active; the % refers to the signal ratio)
How it was run: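 After plating, p53RE-bla cells sat 5 h in the incubator; compounds or DMSO vehicle were pinned in; a 16 h incubation at 37 C followed; FRET substrate was added and, 2 h later at RT, fluorescence was measured.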

[20] = cAMP Responsive Elements (CRE) small molecule antagonists, cell-based qHTS assay (AID 1963591; active = well fitted inhibition curve with a large enough effect in the signal ratio in the repeat runs, not every such curve was filed as active; the % refers to the signal ratio)
How it was run: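 Stimulation used NKH477 at a final 0.25 uM for 3 h in compound-treated CRE-bla HEK293T cells, seeded 18 h beforehand. Reporter activity was measured with LiveBLAzer B/G FRET substrate after 2 h at room temperature.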

Measured: Potency

O=C(O)C(Br)Br
inactive: [1] | [2] | [3] | [4] | [5] | [6] | [7] | [8] | [9] | [10] | [11] | [12] | [13] | [14] | [15] | [16] | [17]

C[C@H]1CCCC(=O)CCC/C=C/c2cc(O)cc(O)c2C(=O)O1
58.9 µM (active) and inactive: [1]
inactive: [2] | [3] | [4] | [5] | [6] | [7] | [8] | [9] | [10] | [11] | [12] | [13] | [14] | [18] | [15] | [16] | [17]

C#C[C@]1(O)CC[C@H]2[C@@H]3CCC4=CC(=O)CC[C@]4(C)[C@H]3CC[C@@]21C
inactive: [1] | [2] | [3] | [4] | [5] | [6] | [7] | [8] | [9] | [10] | [19] | [18] | [20] | [16] | [17]

Clc1ccc(C2(Cn3cncn3)OCCO2)c(Cl)c1
inactive: [1] | [2] | [3] | [4] | [5] | [6] | [7] | [8] | [9] | [10] | [11] | [12] | [13] | [14] | [18] | [20] | [15] | [16] | [17]

CC(C)c1cccc(C(C)C)c1O
inactive: [1] | [2] | [3] | [4] | [5] | [6] | [7] | [8] | [9] | [10] | [19] | [18] | [20] | [15] | [16] | [17]

O=[N+]([O-])c1ccc(Oc2ccc(Cl)cc2Cl)cc1
inactive: [1] | [2] | [3] | [4] | [5] | [6] | [7] | [8] | [9] | [10] | [11] | [12] | [13] | [14] | [20] | [15] | [17]

O=C(O)c1nc(Cl)ccc1Cl
inactive: [1] | [2] | [3] | [4] | [5] | [6] | [7] | [8] | [9] | [10] | [11] | [12] | [13] | [14] | [20] | [15] | [16] | [17]

O=S(=O)(O)C(F)(F)C(F)(F)C(F)(F)C(F)(F)C(F)(F)C(F)(F)C(F)(F)C(F)(F)F
inactive and 61.1 µM (active): [1] | [2]
inactive: [3] | [4] | [5] | [6] | [7] | [8] | [9] | [10] | [19] | [12] | [13] | [14] | [18] | [20] | [15] | [16] | [17]
